Reference: the supplement of paper PMC12532568
Structures can show the parent of a compound that is named as a salt.

Test system: Danio rerio larvae Tg(actc1b:ZsGreen-LC3), 3 dpf
Test: LC3 puncta relative area vs vehicle, without NH4Cl (log2 fold change); higher = more autophagosomes
Details: 10 µM; treatment time 16 h; NH4Cl: none
Description: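 Transgenic Tg(actc1b:ZsGreen-map1lc3) zebrafish larvae (2 dpf) were treated for 16 h with Tocris library compounds at 10 µM (n = 12 larvae per compound). Skeletal-muscle LC3 puncta area relative to body area was measured by high-content confocal imaging before and after 4 h of 100 mM NH4Cl (autophagic flux), normalised to vehicle (DMSO), and reported as log2 fold change.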

Point of comparison: `O=C(/C=C/c1ccc(O)c(O)c1)O[C@H](Cc1ccc(O)c(O)c1)C(=O)O` [Rosmarinic acid], “LC3 puncta (log2)” value 0.0606. Against it:
- O=[N+]([O-])c1cc2nc(O)c(O)nc2cc1[N+](=O)[O-] — within 0.2 log units, 0.0864
- CCCCCCN(CCCCCC)C(=O)Cc1c(-c2ccc(Cl)cc2)[nH]c2ccc(Cl)cc12 — higher, 0.364
- CC(C)(Oc1ccc(Cl)cc1)C(=O)O [Clofibric acid] — higher, 0.448
- N=C(N)S/C=C\C(=O)O [ZAPA sulfate] — within 0.2 log units, 0.0963
- c1ccc(CN2CCC3(CCc4ccccc43)CC2)cc1 [L-693,403 maleate] — within 0.2 log units, -0.0234
- CC(=O)N1CCN(C)CC1 [1-Acetyl-4-methylpiperazine hydrochloride] — within 0.2 log units, 0.18
- N=C(N)SCCc1c[nH]cn1 [Imetit dihydrobromide] — higher, 0.595
- CC(C)NCC(O)COc1cccc2ccccc12 (stereo not given) [Propranolol hydrochloride] — within 0.2 log units, 0.0203
- CC(C)[N+]1(C)[C@@H]2CC[C@H]1C[C@@H](OC(=O)C(CO)c1ccccc1)C2 (stereo not given in full) [Ipratropium bromide] — lower, -0.65
- N[C@H]1CCN(O)C1=O — within 0.2 log units, 0.0498
- CC(CCCCC(=O)Nc1ccc(C(F)(F)F)cc1)NCCc1cnc[nH]1 (stereo not given) [HTMT dimaleate] — within 0.2 log units, 0.258
- N[C@H](C(=O)O)c1ccc(O)c(C(=O)O)c1 [(S)-3-Carboxy-4-hydroxyphenylglycine] — higher, 0.267
- c1cc2c(cc1C1CCCCC1)c1c3n2CCNC3CCC1 (stereo not given) [Tetrindole mesylate] — higher, 0.672
- CN1CCC(=C2c3ccccc3CC(=O)c3sccc32)CC1 [Ketotifen fumarate] — higher, 0.589
- CCOC(=O)C1=C[C@]2(CC)CCCN3CCc4c(n1c1ccccc41)[C@@H]32 [Vinpocetine] — higher, 0.406
- CC(C)Oc1ccc2c(=O)c3cc(C(=O)O)ccc3oc2c1 — higher, 0.473
- CC(C)NC[C@H](O)COc1ccc(CC(N)=O)cc1 [(S)-(-)-Atenolol] — within 0.2 log units, 0.12
- Cc1noc(NS(=O)(=O)c2ccc(N)cc2)c1C [Sulfisoxazole] — within 0.2 log units, 0.239
- COc1cc(C(=O)OCCCN2CCCN(CCCOC(=O)c3cc(OC)c(OC)c(OC)c3)CC2)cc(OC)c1OC [Dilazep] — within 0.2 log units, 0.175
- CC(C)NC[C@H](O)COc1cccc2ccccc12 [(S)-(-)-Propranolol hydrochloride] — higher, 0.355
- CC(C)NC[C@@H](O)COc1cccc2ccccc12 [(R)-(+)-Propranolol hydrochloride] — within 0.2 log units, 0.00434
- Cc1ccc(/C(=C\CN2CCCC2)c2ccccn2)cc1 [trans-Triprolidine hydrochloride] — lower, -0.298
- C1COC(NC(C2CC2)C2CC2)=N1 [Rilmenidine hemifumarate] — higher, 0.278
- O=C(O)c1cccnc1C(=O)O [Quinolinic acid] — higher, 0.278
- CN(C)CCCSC(=N)N [Dimaprit dihydrochloride] — within 0.2 log units, 0.203
- O=C1CC2(CCCC2)CC(=O)N1CCNCC1COc2ccccc2O1 (stereo not given) — higher, 0.301
- CC(C)NCC(O)c1ccc2ccccc2c1 (stereo not given) [Pronethalol hydrochloride] — higher, 0.437
- CCC1(c2ccccc2)C(=O)NCNC1=O [Primidone] — higher, 0.333
- CC(=O)N[C@@H](Cc1c[nH]c2ccccc12)C(=O)OCc1cc(C(F)(F)F)cc(C(F)(F)F)c1 — within 0.2 log units, 0.214
- O=[N+]([O-])c1cccc2cn[nH]c12 [7-Nitroindazole] — within 0.2 log units, 0.16
- O=C1CN(/N=C/c2ccc(-c3ccc([N+](=O)[O-])cc3)o2)C(=O)N1 [Dantrolene, sodium salt] — within 0.2 log units, 0.18
- N[C@H](C(=O)O)c1ccc(C(=O)O)c(O)c1 [(S)-4-Carboxy-3-hydroxyphenylglycine] — lower, -0.331
- CC(C)CC(NC(=O)OCC1c2ccccc2-c2ccccc21)C(=O)O (stereo not given) — within 0.2 log units, 0.0242
- COC(=O)/C=C/c1cc(O)ccc1O [Methyl 2,5-dihydroxycinnamate] — within 0.2 log units, 0.0626
- NC(=O)c1cccc(N)c1 [3-Aminobenzamide] — higher, 0.336
- C/N=C(/NC#N)NCCSCc1csc(NC(=N)N)n1 [Tiotidine] — higher, 0.383
- Fc1ccc(C(c2ccc(F)cc2)N2CCN(C/C=C/c3ccccc3)CC2)cc1 [Flunarizine dihydrochloride] — within 0.2 log units, 0.219
- O=C(NCCN1CCCCC1)c1ccc(I)cc1 [N-[2-(Piperidinylamino)ethyl]-4-iodobenzamide] — higher, 0.492
- NC(=O)OCC(COC(N)=O)c1ccccc1 [Felbamate] — lower, -0.737
